Screens: PubChem, several laboratories
Sampled rows, rich in hits. Any-hit rate of the full collection: about 1.2%.
HUVEC tox TNFa = HUVEC cytotoxicity counter-screen, TNF alpha stimulated | HUVEC TNFalpha-stimulated, Hoechst cell count, imaging | cell count reduction, % at 2 µM | 93,000 compounds, 0.17% hits | AID 848;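 active means cell count reduction exceeding the screen mean by over 5 SD, scaled to untreated wells per plate, cut at about 78% in these data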;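 further: cells counted after 24 h of TNF alpha exposure following the 1 h pretreatment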
SDO1 yeast rescue = sdo1-depleted yeast growth rescue; S. cerevisiae sdo1-depleted JHY4D growth rescue, OD600 30 h; hits give high values; pdr5 snq2 efflux-pump mutant strain; z-score at 10 µM; 140,000 compounds, 0.21% hits; AID 817;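 active means z-score above 3 at both the 24 hr and the 30 hr optical density reads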;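 further: z-score against mean and SD of all compound wells on the same plate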
VCAM1 TNFa inh = reduces TNF alpha induced VCAM1 expression in HUVEC. AID 802. inhibition, % at 2 µM. HUVEC TNFa-induced VCAM-1 immunofluorescence, high-content imaging. 95,000 compounds, 0.48% hits;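 active means inhibition above the batch mean plus 3 SD, with images confirmed as a hit by eye, cut at about 37% in these data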;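 further: 0% = TNF-stimulated DMSO wells and 100% = unstimulated control wells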
E-sel TNF inh = blocks E-selectin expression induced by TNF alpha; HUVEC TNFa-induced E-selectin immunofluorescence, high content; inhibition, % at 2 µM; 120,000 compounds, 0.71% hits;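 active means inhibition above the batch mean plus 3 SD, and confirmed as a hit on visual image review, cut at about 43% in these data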;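 further: 0% = TNF-stimulated DMSO wells and 100% = unstimulated control wells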
cytoskel mod = alters cytoskeleton assembly in HUVEC cells. HUVEC TNFa F-actin phalloidin imaging, high content. inhibition, % at 2 µM. 91,000 compounds, 0.18% hits;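 active means inhibition above the batch mean plus 3 SD and confirmed as a hit by visual image inspection, cut at about 30% in these data, passing the limit was not always enough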
Phagocytosis inh = inhibitors of macrophage phagocytosis. J774A.1 macrophage IgG-bead phagocytosis, imaging. inhibition, % at 5 µM. 110,000 compounds, 0.07% hits;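 active means inhibition above the mean of the plate negative controls plus 5 SD, cut at about 13% in these data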;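 further: phagocytic index as fraction of beads internalized from green versus red external bead signal; plate controls were DMSO negative control for no effect and cytochalasin-D positive control for full effect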
SDO1 rescue DR = confirmation of growth rescue in SDO1-depleted yeast, bone marrow failure | 440 compounds, 44% hits | shares compounds with SDO1 yeast rescue | OD recovery (test concentration not listed) | AID 949 | S. cerevisiae JHY4D (SDO1-depleted) growth rescue, OD600, 30 h; hits give high values; efflux-deficient strain, SNQ2 and PDR5 mutated;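 active means yeast growth recovered at 30 hours, either rising with dose fitted slope above 0.001 or with average optical density gain above 0.07, some results past the limit were not filed as active; inactive means growth falling with dose or no effect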;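 further: gain in OD600 from 0 h to 30 h averaged across all seven doses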
Numbers without * were called inactive.

Screening Cc1cnc(N)c2c(=O)oc3ccccc3c12 returned SDO1 yeast rescue -0.57 and Phagocytosis inh -0.1.
COC(=O)C(CCSC)NC(=O)c1cc2c(n(-c3ccccc3)c1=O)CC(C)(C)CC2=O (centres undefined) was read as SDO1 yeast rescue 1.22, E-sel TNF inh 6.7 and Phagocytosis inh -3.3.
`CCCCOc1ccc(C(=O)N/N=C/c2ccc(OCCN3CCCCC3)c(OC)c2)cc1` gave SDO1 yeast rescue 8.97*, E-sel TNF inh 8.4, Phagocytosis inh -3.0 and SDO1 rescue DR 0.107*.
Cc1ccc(-n2cc(CN3CCC(O)(c4ccccn4)CC3)c(-c3ccc(F)cc3)n2)cc1 was read as E-sel TNF inh 31.8.
Screening CC(NC(=O)c1csc2ccccc12)C1CCCO1 (centres undefined) returned HUVEC tox TNFa 7.0, SDO1 yeast rescue 0.48, VCAM1 TNFa inh -9.4, E-sel TNF inh -24.8, cytoskel mod -3.4 and Phagocytosis inh 1.3.
For CCOC(=O)C(O)(NC(=O)c1cccnc1)C(F)(F)F (centres undefined) the results were HUVEC tox TNFa -13.2, SDO1 yeast rescue 8.05*, VCAM1 TNFa inh 6.2, E-sel TNF inh 3.0, cytoskel mod 9.3, Phagocytosis inh 0.6 and SDO1 rescue DR 0.0927*.
O=C(O)COc1ccc2occ(C(=O)c3ccccc3)c2c1 was read as HUVEC tox TNFa -10.1, SDO1 yeast rescue 0.12, VCAM1 TNFa inh 22.5, E-sel TNF inh 15.8, cytoskel mod 10.8 and Phagocytosis inh 1.2.
Fc1ccc(NC(=S)NCc2cccs2)cc1 was read as SDO1 yeast rescue 0.1.
`COc1ccc(C(=O)NCCc2cn3ccc(C)cc3n2)cc1` gave HUVEC tox TNFa -19.3, SDO1 yeast rescue 1.08, VCAM1 TNFa inh 8.6, E-sel TNF inh 17.4, cytoskel mod -14.3, Phagocytosis inh 0.2 and SDO1 rescue DR 0.0813*.
Screening CCOc1ccccc1C(=O)N1CCN(c2ccc(C(F)(F)F)cn2)CC1 returned E-sel TNF inh 3.1.
For COc1ccc(CN(C(=O)/C=C/C(=O)c2ccc(OC)cc2O)C(C(=O)NC2CCCCC2)c2ccncc2)cc1 (centres undefined) the results were SDO1 yeast rescue -0.89 and Phagocytosis inh -16.3.
Cc1ccc(SCCNC(=O)c2cccc([N+](=O)[O-])c2C)cc1 was read as HUVEC tox TNFa -2.7, SDO1 yeast rescue -1.66, VCAM1 TNFa inh -14.4, E-sel TNF inh -18.2, cytoskel mod 2.9 and Phagocytosis inh -0.9.
COc1ccc2c(c1)C=C(CN1CCN(C3CCCC3)C(CCO)C1)CO2 (centres undefined) was read as E-sel TNF inh -29.9.
For CCOC(=O)/C(=C/c1ccc(F)cc1)NC(C)=O the results were SDO1 yeast rescue 1.11, E-sel TNF inh -1.4 and Phagocytosis inh 2.2.
CC(=O)NS(=O)(=O)c1ccc(NC(=O)COc2ccc(C(=O)c3ccccc3)cc2)cc1 was read as SDO1 yeast rescue 1.11 and Phagocytosis inh -2.6.
Screening COc1ccc(C(=O)CSc2nnc(Cc3ccccc3)o2)cc1 returned HUVEC tox TNFa -17.0, SDO1 yeast rescue 6.99*, VCAM1 TNFa inh 14.1, cytoskel mod 7.1, Phagocytosis inh 1.2 and SDO1 rescue DR 0.0469.
Nc1ccc(-n2nncc2-c2ccc(Cl)cc2)cc1 was read as HUVEC tox TNFa 6.9, SDO1 yeast rescue 12.7*, VCAM1 TNFa inh 5.1, E-sel TNF inh -1.5, cytoskel mod -11.5, Phagocytosis inh -2.0 and SDO1 rescue DR 0.0438.
Screening O=[N+]([O-])c1ccc(C2Oc3ccccc3C3CC(c4ccccc4)=NN32)s1 (centres undefined) returned SDO1 yeast rescue -1.67, E-sel TNF inh -19.4 and Phagocytosis inh -2.4.
`COc1ccc(C(=O)Nc2ccc(N3CCOCC3)cc2)cc1OC` gave HUVEC tox TNFa -33.9, SDO1 yeast rescue -0.22, VCAM1 TNFa inh 25.3, cytoskel mod -8.8 and Phagocytosis inh -0.8.
CC(C)OC(=O)c1cccc(NC(=O)CSc2nnc(N)s2)c1 was read as E-sel TNF inh 37.6.
`Cc1cccc(NC(=O)CN(c2ccc(F)cc2)S(C)(=O)=O)c1` gave E-sel TNF inh -20.4.
`CC(=O)c1cccc(NS(=O)(=O)c2c(C)noc2C)c1` gave HUVEC tox TNFa -44.9, SDO1 yeast rescue 0.47, VCAM1 TNFa inh 15.0 and cytoskel mod 60.0*.
COC(=O)C(C)N(C(=O)c1cccc2ccccc12)c1c(C)cccc1C (centres undefined) was read as HUVEC tox TNFa -13.6, SDO1 yeast rescue -1.82, VCAM1 TNFa inh -11.4, E-sel TNF inh 12.8, cytoskel mod -8.3 and Phagocytosis inh -2.0.
For Cc1noc(NC(=O)c2ccccc2Cl)c1C#N the results were HUVEC tox TNFa -1.2, SDO1 yeast rescue 1.15, VCAM1 TNFa inh 5.6, E-sel TNF inh 17.4, cytoskel mod 28.4 and Phagocytosis inh 0.2.
For COc1ccc(NC(=O)CSc2nc(O)cc(=O)n2-c2ccccc2OC)cc1 the results were HUVEC tox TNFa -9.4, SDO1 yeast rescue 1.56, VCAM1 TNFa inh -3.6, E-sel TNF inh -2.8, cytoskel mod -7.2 and Phagocytosis inh -0.7.
`Cc1cccc(C)c1OCC(=O)Nc1ccc(N2CCOCC2)cc1` gave E-sel TNF inh -3.3.
`CC(NC(=O)c1sc2ccccc2c1Cl)C1CCCO1` (centres undefined) gave SDO1 yeast rescue 3.96*, Phagocytosis inh -8.1 and SDO1 rescue DR 0.079.
For Cn1c(=O)c2c(nc(N3CCCC3)n2CC(O)CO)n(C)c1=O (centres undefined) the results were HUVEC tox TNFa -17.1, SDO1 yeast rescue 2.25, VCAM1 TNFa inh 8.8, E-sel TNF inh 2.4, cytoskel mod 45.9, Phagocytosis inh -1.4 and SDO1 rescue DR 0.0968*.
Nc1nc(NC(=O)c2ccco2)nn1-c1ccccc1 was read as SDO1 yeast rescue 3.12*, E-sel TNF inh -15.7, Phagocytosis inh -0.2 and SDO1 rescue DR 0.0484.
O=C(COc1ncnc2cc([N+](=O)[O-])ccc12)NCc1ccc2c(c1)OCO2 was read as HUVEC tox TNFa -5.2, SDO1 yeast rescue 0.69, VCAM1 TNFa inh -17.0, E-sel TNF inh -21.0, cytoskel mod -1.0 and Phagocytosis inh -0.1.
`CN(CC(=O)NCc1cccnc1)S(=O)(=O)c1ccc2c(c1)c(=O)n(C)c(=O)n2C` gave HUVEC tox TNFa -21.1, SDO1 yeast rescue 3.01*, VCAM1 TNFa inh 17.0, E-sel TNF inh -0.9, cytoskel mod 11.7, Phagocytosis inh -0.2 and SDO1 rescue DR 0.0744*.
For S=C(NCc1ccco1)N/N=C/c1ccc(Cl)cc1 the results were SDO1 yeast rescue 8.39*, Phagocytosis inh -0.2 and SDO1 rescue DR 0.0788*.
